Measured values from PubChem BioAssay.
Active and inactive are the calls of the source. Cut-off read from the data, not from the text of the source: active = inhibition above about 30%; inactive = the rest.

Test: growth suppression of yeast trafficking mutant, preliminary HTS, modulators of trafficking downstream of Golgi apparatus project, 1536-format plate, OD 615 nm (AID 637)
Settings: yeast transport mutant growth, absorbance 615 nm, 18 h; active compounds read high

inhibition, inactive:
CC1(C(=O)CSc2nc3ccccc3s2)CCC(=O)O1 (stereo not given) -3.17%
Cc1cc(NC(=O)CN2CCC(O)(c3cccc(F)c3)CC2)no1 -6.83%
COC(=O)c1[nH]c2ccccc2c1NC(=O)CN1CCC(C(N)=O)(N2CCCCC2)CC1 0.49%
Cc1cc(C)n(CCCNC(=O)c2ccc3c(c2)NC(=O)CS3)n1 -1.48%
CCOC(=O)/C=C1\SCC(=O)N1Cc1ccc(Br)cc1 4.13%
CCOc1ccc2cc(C#N)c(SCC(=O)N3CCOCC3)nc2c1 1.94%
CCN(CC)CCN1C(=O)C(O)=C(C(=O)c2ccco2)C1c1ccccn1 (stereo not given) 5.08%
O=C1CCC(=O)N1OCCCCOc1ccccc1 0.48%
O=C(O)CCc1ccc(-c2ccc(F)cc2)n1CC(=O)O -1.43%
CCN(CC)CCCN(Cc1cc2cc(OC)ccc2[nH]c1=O)C(=O)Nc1ccccc1 -1.97%
Cc1cccc(Cc2nnc(NC(=O)c3cccc(S(=O)(=O)N4CCOCC4)c3)s2)c1 -5.33%
CC(C)(CO)NC(=O)CCCOc1ccc(Cl)cc1Cl 0.17%
O=C(c1ccc(-c2ccccc2)cc1)N1CCN(c2ncccn2)CC1 6.39%
Fc1ccc(-c2csc3nnc(SCc4cccnc4)n23)cc1 8.33%
CN(C)CCCN1C(=O)C(=O)/C(=C(/O)c2ccncc2)C1c1cccc(Br)c1 (stereo not given) -5.9%
CCN(CC)c1ccc(-c2c(C#N)c(N)nc(OC)c2C#N)cc1 -8.36%
Cc1cc(NC(=O)CSc2nc3ccccc3n2CC(=O)N2CCCCC2)no1 3.61%
CCOC(=O)C1CCN(C(c2cc3cc(C)cc(C)c3[nH]c2=O)c2nnnn2C2CCCCC2)CC1 (stereo not given) 2.38%
O=c1[nH]cnc2c1nc(SCc1ccccc1)n2C1OC(CO)C(O)C1O (stereo not given) 4.6%
COc1ccc(-c2noc(CCCC(=O)O)n2)cc1 5.08%
Cc1nc(SCC(=O)N2CCC(C(N)=O)CC2)n[nH]1 1.45%
COC(=O)c1ccc(NC(=O)Cn2nnc3ccccc32)cc1 0%
O=C(CCC(=O)N1CCc2ccccc2C1)N1CCN(S(=O)(=O)c2ccccc2)CC1 12.9%
O=C(CN1C(=O)CCSc2ccccc21)Nc1ccc(F)cc1 0.16%
CCC(=O)/C=C1\Sc2ccc(OC)cc2N1CCO -4.68%
